The panel holds about 83,000 compounds, 20% with a hit somewhere; the sample as a whole holds those more often.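 For each line, cells grew in 96-well plates with the test compound present at a single concentration for 48 hours.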 Calls of active or inactive are those of the source. Rule for the calls: active = growth percent below 10; inactive = the rest.
test system: SK-OV-3 ovarian; test: NCI-60 one-dose screen, 48 h (100 = growth as untreated, 0 = no growth, -100 = all killed); conditions: 10 µM unless noted

| Compound | growth |
| --- | --- |
| N=C(N)c1ccc(-c2ccc(-c3ccco3)o2)cc1F | 40.1% (inactive) |
| CCOC(=O)Cn1c(-c2nonc2NC(=O)c2ccccc2F)nc2ccccc21 | 75% (inactive) |
| CC(C)OC1OC(OC(C)C)C(OC(C)C)OC1OC(C)C (stereo unspecified) | 113% (inactive) |
| Cc1nn(-c2ccccc2)c2nc3c(nc12)C1=NCCN1C(c1ccc(Cl)cc1)N3 (stereo unspecified) | 104% (inactive) |
| COc1ccc(-c2ccc(-c3ccc(C(=N)N)s3)s2)cc1 | -88.9% (active) |
| N=C(N)c1ccc(-c2ccc(-c3cccs3)s2)cc1F | -100% (active) |
| Cc1csc(N/N=C/c2ccncc2)n1 | 101% (inactive) |
| CCCCCCCCCCCCCCCC1=NCCN1 | 99.2% (inactive) |
| CCS(=O)(=O)Nc1cccc(Nc2c3cccc(C)c3nc3c(C)cccc23)c1OC | 30.6% (inactive) |
| N/C(=N\O)c1ncc(-c2ccc(C(F)(F)F)cc2)c(NC2CCCCCC2)n1 | -17.8% [100 µM] (active) |
| N/N=C(\C(=N\N)c1ccccc1)c1ccccc1 | 99.4% (inactive) |
| COc1cc(/C=C/c2cc(/C=C/c3ccc(O)c(OC)c3)n(C(=O)Nc3ccc(F)c(Cl)c3)n2)ccc1O | -31.2% (active) |
| Cc1cc(Nc2c3ccccc3nc3ccccc23)ccc1NS(C)(=O)=O | 43.5% (inactive) |
| O=C(CC(=O)c1ccccc1F)Nc1ccc([N+](=O)[O-])cc1 | 108% (inactive) |
| CCCCCCCCCCCC1=NC(C)(C)CN1CCO | 97% (inactive) |
| COc1cc2ccc(C(C)=O)cc2cc1OC | 95.6% (inactive) |
| Cc1ccccc1Nc1n[nH]c(Cc2ccccc2)n1 | 105% (inactive) |
| CNC1=C([N+](=O)[O-])C(c2ccccc2O)C(C#N)=C(c2cccs2)O1 (stereo unspecified) | 94.5% (inactive) |
| CCN(C(=O)CCl)C(C)(C)C(SSSC(c1ccc(Cl)cc1)C(C)(C)N(CC)C(=O)CCl)c1ccc(Cl)cc1 (stereo unspecified) | 87.5% (inactive) |

| Compound | growth |
| --- | --- |
| COc1cc2c(cc1OC)-c1cc(OC)c(OC)cc1C(CN(C)C)C2 (stereo unspecified) | 6.96% [100 µM] (active) |
| CCCCOC(=O)c1cc(O)c(O)c(O)c1 | 85.1% (inactive) |
| FC(F)(F)c1cc(-c2nnc3n2N=C(Cl)CS3)cc(C(F)(F)F)c1 | 99.9% (inactive) |
| COc1cc2ncnc(Nc3ccc(S(=O)(=O)Nc4cc(C)on4)cc3)c2cc1OCCCN1CCN(c2ccc([N+](=O)[O-])cc2)CC1 | 99% (inactive) |
| COc1ccc(/C=N/NC(N)=S)c(OC)n1 | 114% (inactive) |
| O=C1c2cccc3cccc(c23)C(=O)N1CCCCCCCCCCN1C(=O)c2cccc3cccc(c23)C1=O | 105% (inactive) |
| O=C1OC(/C=C/c2ccccc2)=NC/1=C/c1ccccc1[N+](=O)[O-] | 101% (inactive) |
| C=C(c1ccc(C(=O)NCCCn2ccnc2)cc1)c1cc2c(cc1C)C(C)(C)CCC2(C)C | 4.17% (active) |
| O=[N+]([O-])c1ccc(Sc2nc(Cl)nc(NC3CCCC3)n2)cc1 | -100% [100 µM] (active) |
| O=C(NCCN1CCCCC1)n1cc(-c2ccncc2)c(-c2ccc(Cl)c(O)c2)n1 | 71.5% (inactive) |
| CC(C)(C)c1cc(C[P+](c2ccccc2)(c2ccccc2)c2ccccc2)cc(C(C)(C)C)c1O | -0.717% (active) |
| N#Cc1ccc(-c2ccc(-c3cccs3)o2)cc1F | 52.1% (inactive) |
| Cc1cccc2nc3ccccc3c(Nc3ccc(NS(C)(=O)=O)cc3)c12 | 41% (inactive) |
| COc1cc(OC)cc(-c2ccc(-c3ccc(C(=N)N)s3)s2)c1 | -92.4% (active) |
| C=C1C(=O)O[C@H]2[C@H]1CC/C(COC(=O)NCc1[nH]nc3ccccc13)=C\CC[C@@]1(C)O[C@@H]21 | 75.6% (inactive) |
| COC(=O)[C@H](Cc1cn(C)cn1)NC(=O)[C@H](CC(C)C)NC(=O)Nc1cc(C(F)(F)F)cc(C(F)(F)F)c1 | -100% [100 µM] (active) |
| CCOC(=O)c1cc(C(=O)OCC)c(C)nc1C | 114% (inactive) |
| COC(=O)[C@@H](Cc1c[nH]c2ccccc12)NC(=O)/C=C/c1ccccc1 | 2.1% (active) |
| CCOC(=O)C(CCCCC(NC(C)=O)(C(=O)OCC)C(=O)OCC)(NC(C)=O)C(=O)OCC | 96.9% (inactive) |

test system: IGROV1 ovarian; test: as above; conditions: 10 µM unless noted

| Compound | growth |
| --- | --- |
| N=C(N)c1ccc(-c2ccc(-c3ccco3)o2)cc1F | 11.9% (inactive) |
| CCOC(=O)Cn1c(-c2nonc2NC(=O)c2ccccc2F)nc2ccccc21 | 46.3% (inactive) |
| CC(C)OC1OC(OC(C)C)C(OC(C)C)OC1OC(C)C (stereo unspecified) | 93.9% (inactive) |
| Cc1nn(-c2ccccc2)c2nc3c(nc12)C1=NCCN1C(c1ccc(Cl)cc1)N3 (stereo unspecified) | 88.8% (inactive) |
| COc1ccc(-c2ccc(-c3ccc(C(=N)N)s3)s2)cc1 | -57.2% (active) |
| N=C(N)c1ccc(-c2ccc(-c3cccs3)s2)cc1F | -70.6% (active) |
| Cc1csc(N/N=C/c2ccncc2)n1 | 105% (inactive) |
| CCCCCCCCCCCCCCCC1=NCCN1 | 42.3% (inactive) |
| CCS(=O)(=O)Nc1cccc(Nc2c3cccc(C)c3nc3c(C)cccc23)c1OC | 36.2% (inactive) |
| N/C(=N\O)c1ncc(-c2ccc(C(F)(F)F)cc2)c(NC2CCCCCC2)n1 | -77.2% [100 µM] (active) |
| N/N=C(\C(=N\N)c1ccccc1)c1ccccc1 | 96.8% (inactive) |
| COc1cc(/C=C/c2cc(/C=C/c3ccc(O)c(OC)c3)n(C(=O)Nc3ccc(F)c(Cl)c3)n2)ccc1O | 4.57% (active) |
| Cc1cc(Nc2c3ccccc3nc3ccccc23)ccc1NS(C)(=O)=O | 25.5% (inactive) |
| O=C(CC(=O)c1ccccc1F)Nc1ccc([N+](=O)[O-])cc1 | 97.9% (inactive) |
| CCCCCCCCCCCC1=NC(C)(C)CN1CCO | 38.5% (inactive) |
| COc1cc2ccc(C(C)=O)cc2cc1OC | 106% (inactive) |
| Cc1ccccc1Nc1n[nH]c(Cc2ccccc2)n1 | 107% (inactive) |
| CNC1=C([N+](=O)[O-])C(c2ccccc2O)C(C#N)=C(c2cccs2)O1 (stereo unspecified) | 90.3% (inactive) |
| CCN(C(=O)CCl)C(C)(C)C(SSSC(c1ccc(Cl)cc1)C(C)(C)N(CC)C(=O)CCl)c1ccc(Cl)cc1 (stereo unspecified) | 74.3% (inactive) |

| Compound | growth |
| --- | --- |
| COc1cc2c(cc1OC)-c1cc(OC)c(OC)cc1C(CN(C)C)C2 (stereo unspecified) | 60.7% [100 µM] (inactive) |
| CCCCOC(=O)c1cc(O)c(O)c(O)c1 | 55.6% (inactive) |
| FC(F)(F)c1cc(-c2nnc3n2N=C(Cl)CS3)cc(C(F)(F)F)c1 | 114% (inactive) |
| COc1cc2ncnc(Nc3ccc(S(=O)(=O)Nc4cc(C)on4)cc3)c2cc1OCCCN1CCN(c2ccc([N+](=O)[O-])cc2)CC1 | 108% (inactive) |
| COc1ccc(/C=N/NC(N)=S)c(OC)n1 | 100% (inactive) |
| O=C1c2cccc3cccc(c23)C(=O)N1CCCCCCCCCCN1C(=O)c2cccc3cccc(c23)C1=O | 110% (inactive) |
| O=C1OC(/C=C/c2ccccc2)=NC/1=C/c1ccccc1[N+](=O)[O-] | 79.6% (inactive) |
| C=C(c1ccc(C(=O)NCCCn2ccnc2)cc1)c1cc2c(cc1C)C(C)(C)CCC2(C)C | 7.28% (active) |
| O=[N+]([O-])c1ccc(Sc2nc(Cl)nc(NC3CCCC3)n2)cc1 | -67.8% [100 µM] (active) |
| O=C(NCCN1CCCCC1)n1cc(-c2ccncc2)c(-c2ccc(Cl)c(O)c2)n1 | 74% (inactive) |
| CC(C)(C)c1cc(C[P+](c2ccccc2)(c2ccccc2)c2ccccc2)cc(C(C)(C)C)c1O | 12.1% (inactive) |
| N#Cc1ccc(-c2ccc(-c3cccs3)o2)cc1F | 82.4% (inactive) |
| Cc1cccc2nc3ccccc3c(Nc3ccc(NS(C)(=O)=O)cc3)c12 | 43.1% (inactive) |
| COc1cc(OC)cc(-c2ccc(-c3ccc(C(=N)N)s3)s2)c1 | -67.2% (active) |
| C=C1C(=O)O[C@H]2[C@H]1CC/C(COC(=O)NCc1[nH]nc3ccccc13)=C\CC[C@@]1(C)O[C@@H]21 | -20.8% (active) |
| COC(=O)[C@H](Cc1cn(C)cn1)NC(=O)[C@H](CC(C)C)NC(=O)Nc1cc(C(F)(F)F)cc(C(F)(F)F)c1 | -89.2% [100 µM] (active) |
| CCOC(=O)c1cc(C(=O)OCC)c(C)nc1C | 111% (inactive) |
| COC(=O)[C@@H](Cc1c[nH]c2ccccc12)NC(=O)/C=C/c1ccccc1 | 29.1% (inactive) |
| CCOC(=O)C(CCCCC(NC(C)=O)(C(=O)OCC)C(=O)OCC)(NC(C)=O)C(=O)OCC | 106% (inactive) |

Source: PubChem BioAssay (NCI)
